# Test results reported in the OligoGym collection.
# Molecular target: BRD2
# Test: pooled miR-30 sensor sort-seq; sequence = guide strand
# Details: shRNA
# Also: reference of the scale not given here.
row,Sequence,sensor-assay potency score (higher = more potent)
1,TATAATTTTGTGATAATCCGGT,0.775
2,TGCAGTAACAGCAAGGAGCGGG,-0.301
3,TTTGGGATTGGACACCTCCGGG,-1.12

# Molecular target: BRMS1L
# Test: as above
# Details: shRNA
row,Sequence,sensor-assay potency score (higher = more potent)
1,TTCACAGTCTTCATCATCCATT,-0.228
2,TTGTAGTTTTGCATCCACCTGA,0.526
3,TTCTTTACAGATTCTAAGCAGA,-0.334
4,TATAGCAACAGCTTTTCGCTCT,0.681
5,TGGACCTGAAACAACAACTGGC,-0.0627
6,TTTGGTAACACTAATAAGGTAA,-0.0586
7,TTCTTCTTCTTTCACAGTCTTC,-0.927
8,TTCTTTATAAAGTTGATCTTTG,-0.111
9,TTCAGATCTAGCACTGTGCAGA,-0.0416
10,TAACATATCAATGAGATCTATT,-0.518
11,TTCTGAGCTATCTCCATCCTCG,-0.213
12,TTCAAGAATATCAAGATCTTGT,0.566

# Molecular target: BRP44L
# Test: as above
# Details: shRNA
row,Sequence,sensor-assay potency score (higher = more potent)
1,TTAATTGCATATTTTGAGCTAC,-0.357
2,TTTTGAGCTACTCTTTATGGAA,-0.685
3,TCGTGTTTGATAAGCCGCCCTC,-0.468
4,TTTTTCATTAAGTAAATTCTAA,-0.748
5,TAGTCCCGGAAATCCTTGCTTC,-0.727
6,TAACATTTTTAAACAGTGGGGA,0.282
7,TACCTTGTAGGCAAATCTCATG,-1.15
8,TTTGATAAGCCGCCCTCCCTGG,-0.467
9,ATGAATGTCAAAGAATAGCAAC,-1.23
10,TTGCTTCGGACATAGTCCGCCG,-0.944
11,TTCGGACATAGTCCGCCGCTTT,-1.36
12,TCAAAGAATAGCAACAGAGGGC,-0.477

# Molecular target: BST2
# Test: as above
# Details: shRNA
row,Sequence,sensor-assay potency score (higher = more potent)
1,TTCTTGTCCGCGATTCTCACGC,-0.275
2,ATTAGGGCCATCACAGTGTGGT,-0.491
3,TCGCTGTTGGCCTTGATGGTGA,-1.17
4,TACAGCGCTTATCCCCGTCTTC,-1.34
5,TAATGTAGTGATCTCTCCCTCA,0.239
6,TGGTTTTCTCTTCTCAGTCGCT,-0.752
7,TTTAATGTAGTGATCTCTCCCT,0.397
8,TCAAGCTCCTCCACTTTCTTTT,-0.76
9,TAGTACTTCTTGTCCGCGATTC,-1.14
10,TGAAGCTTATGGTTTAATGTAG,-0.303
11,TACTTCTTGTCCGCGATTCTCA,-0.543
12,TCTCACGCTTAAGACCTGGTTT,-0.474
13,TTAATGTAGTGATCTCTCCCTC,-0.16
